Source: PubChem BioAssay (National Center for Advancing Translational Sciences (NCATS))
NPR1 antag: human Npr1 receptor antagonism; HEK293 hNpr1 GloSensor cGMP, ANP-stimulated luminescence; P16066; 76,000 compounds, 1.6% hits; Potency, µM (top dose mostly 46.3 µM), inactives show at the highest dose activity change, negative = inhibition, hits mostly inhibitors; calls by dose curve; note: potency is the fitted concentration of half-maximal effect; % is set by controls: 0 for no effect and ±100 for the full control effect; nearly all actives have a fitted effect of over 60% in size
Target sequence (P16066 whole entry, looked up): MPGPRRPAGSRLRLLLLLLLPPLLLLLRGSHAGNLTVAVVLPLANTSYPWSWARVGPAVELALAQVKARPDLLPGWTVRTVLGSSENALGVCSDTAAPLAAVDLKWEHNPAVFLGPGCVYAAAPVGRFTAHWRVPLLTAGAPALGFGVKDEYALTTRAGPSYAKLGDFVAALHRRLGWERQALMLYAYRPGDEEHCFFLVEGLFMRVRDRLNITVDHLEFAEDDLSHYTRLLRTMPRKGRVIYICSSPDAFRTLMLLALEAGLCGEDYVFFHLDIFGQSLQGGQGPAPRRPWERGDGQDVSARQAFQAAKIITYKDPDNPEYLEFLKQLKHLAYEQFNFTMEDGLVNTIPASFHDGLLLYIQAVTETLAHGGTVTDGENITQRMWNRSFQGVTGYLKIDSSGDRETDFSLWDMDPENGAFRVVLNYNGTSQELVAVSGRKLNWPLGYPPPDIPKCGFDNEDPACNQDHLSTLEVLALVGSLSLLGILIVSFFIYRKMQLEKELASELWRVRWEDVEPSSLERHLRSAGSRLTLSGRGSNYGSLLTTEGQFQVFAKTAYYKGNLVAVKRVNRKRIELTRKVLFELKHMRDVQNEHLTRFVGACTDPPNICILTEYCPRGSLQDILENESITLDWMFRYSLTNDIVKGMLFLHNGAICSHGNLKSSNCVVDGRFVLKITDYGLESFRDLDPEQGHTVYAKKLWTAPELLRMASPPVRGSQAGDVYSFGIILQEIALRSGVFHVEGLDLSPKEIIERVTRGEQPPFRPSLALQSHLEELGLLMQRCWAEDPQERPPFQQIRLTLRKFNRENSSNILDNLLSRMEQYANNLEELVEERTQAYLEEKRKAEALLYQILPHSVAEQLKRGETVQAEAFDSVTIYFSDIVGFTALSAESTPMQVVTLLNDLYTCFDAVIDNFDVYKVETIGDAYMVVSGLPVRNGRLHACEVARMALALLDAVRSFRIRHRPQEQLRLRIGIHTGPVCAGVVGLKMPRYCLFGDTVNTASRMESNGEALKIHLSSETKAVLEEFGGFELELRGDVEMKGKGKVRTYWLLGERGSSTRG
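HEK293 cells stably expressing human Npr1 and cGMP GloSensor pGS-40F, loaded 2 h with 2% GloSensor reagent, given compound 30 min at room temperature. Luminescence read before and 20 min after 0.1 nM hNppA.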
3T3 cytotox: NIH 3T3 cell cytotoxicity; 94,000 compounds, 4.3% hits; AID 1345082; NIH 3T3 viability, CellTiter-Glo ATP luminescence, 48-72 h; Potency, µM (top dose mostly 96.7 µM), for the others: at the highest dose activity change, negative = cytotoxicity, usual class: inhibitors; note: potency is the fitted concentration of half-maximal effect; % is set by controls: 0 for no effect and ±100 for the full control effect; nearly all actives have a fitted effect of over 55% in size
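Mouse fibroblast NIH 3T3 cells, 400 per well, received compound via pintool and were incubated for 48 or 72 hr prior to CellTiter-Glo ATP luminescence measurement.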
HEK293 tox: HEK 293 cell cytotoxicity | 94,000 compounds, 6.6% hits | Potency, µM (series often up to 115 µM), inactives show at the top dose activity change, negative = cytotoxicity, most hits filed as inhibitors | AID 1345083 | HEK 293 viability, ATP luminescence (CellTiter-Glo), 48-72 h; note: potency is the fitted concentration of half-maximal effect; % is set by controls: 0 for no effect and ±100 for the full control effect; nearly all actives have a fitted effect of over 60% in size
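Read-out: CellTiter-Glo ATP luminescence. Cells: HEK 293, 250 cells/well. Exposure: 48 or 72 hr, 37 degree Celsius.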
Luciferase inh: inhibitors of firefly (Photinus pyralis) luciferase; Potency, µM (titrated, usually from 115 µM), hits mostly inhibitors; 76,000 compounds, 2.5% hits; purified P. pyralis luciferase, luminescence, biochemical; P08659; note: potency is the fitted concentration of half-maximal effect; % is set by controls: 0 for no effect and ±100 for the full control effect; nearly all actives have a fitted effect of over 65% in size
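Purified 10nM P. pyralis luciferase with 10uM D-luciferin and 10uM ATP in 50mM Tris acetate pH 7.5, 10mM Mg acetate, 0.01% Tween-20, 0.05% BSA. qHTS titration; luminescence read by CCD imager.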
GPT2 inhibitor: inhibitors of human GPT2 alanine aminotransferase | 100,000 compounds, 0.25% hits | Q8TD30 | Potency, µM (doses to about 57.7 µM), for inactives: top-dose activity change, negative = inhibition, actives largely listed as inhibitors | Recombinant GPT2, coupled pyruvate oxidase/HRP Amplex Red fluorescence; note: potency is the fitted concentration of half-maximal effect; % is set by controls: 0 for no effect and ±100 for the full control effect; nearly all actives have a fitted effect of over 60% in size
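GPT2 10ng/uL, a-KG 250uM, L-Ala 2mM, HEPES pH7.5 + 0.0001% Tween; 30 min RT. Then Amplex mix (PO/HRP/ThPP), 30 min RT dark, fluorescence. AOA 50uM used as positive control.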
GPT2 inh cnf: confirmation of human GPT2 inhibitors; GPT2 enzyme, coupled Amplex Red pyruvate fluorescence; 95 compounds, 90% hits; AID 1671187; Potency, µM, most hits filed as inhibitors; shares compounds with GPT2 inhibitor
Active calls of the source: *; i = inactive; u = inconclusive; x = no result shown; [ ] = another dose, or the depositor's remark. Sampled rows, rich in hits. Any-hit rate of the full collection: about 10%. Unless noted, calls come from the whole dose curve; as a rule, active = well fitted curve in the direction sought with a large enough effect; inconclusive = small, poorly fitted or top-dose-only effect, or another doubt; inactive = no such curve, though single readings can be large; an effect the other way counts as inactive or inconclusive.

SMILES	NPR1 antag	3T3 cytotox	HEK293 tox	Luciferase inh	GPT2 inhibitor	GPT2 inh cnf
CCNC(=O)OC1CCN(C(=O)NC2CCCC2)CC(=O)N(C)c2ccccc21 (stereo unspecified)	x	u	i	x	x	x
Cc1ncoc1C(=O)N1CCC([C@H]2[C@@H](Oc3ccccc3)CN2C(C)C)CC1	x	-24%	-18%	x	i	x
CC1(C)CC[C@]2(C(=O)O)CC[C@]3(C)C(=CCC4[C@@]5(C)CC[C@H](O[C@H]6O[C@H](C(=O)O)[C@@H](O)[C@H](O[C@@H]7O[C@H](CO)[C@H](O)[C@H](O)[C@H]7O)[C@H]6O)C(C)(C)C5CC[C@]43C)[C@@H]2C1 (stereo partly specified)	x	x	x	x	i	x
COc1cc(N2CCC(N3CCN(C)CC3)CC2)ccc1Nc1ncc(Cl)c(Nc2ccccc2S(=O)(=O)C(C)C)n1	x	x	x	x	2.2µM*	3.1*
CN(C)c1nc2c(c(=O)[nH]1)CCN(Cc1cccc(OC(F)(F)F)c1)CC2	-2%	-5%	-3%	i	i	x
O=C(NCc1ccc(F)cc1)c1ccc2nnc(-c3ccc(OC(F)(F)F)cc3)n2c1	x	u	u	x	-8%	x
COc1cc(N2CCN(C)CC2)ccc1Nc1nccc(-c2cn(C)c3cnccc23)n1	x	x	x	x	3.5µM*	2.4*
CC(C)Cc1ccc(S(=O)(=O)N(C)CC2CCOC2)cc1 (stereo unspecified)	u	-22%	u	i	u	x
C=CC(=O)Nc1cccc(Nc2nc(Nc3ccc(N4CCN(C(C)=O)CC4)cc3OC)ncc2C(F)(F)F)c1	x	x	x	x	3.2µM*	2.2*
CC(=O)Nc1ccc(-c2c(C3CC3)nn(-c3cccc(C)c3)c2OC(C)=O)cc1	1%	i	-9%	i	u	9.7*
O=C(c1cccs1)N1CCOc2ccc(N3CCCC3)cc2C1	x	u	18µM*	x	1.3µM*	1.4*
COc1cc(N2CCC(N(C)C)CC2)ccc1Nc1ncc(Cl)c(Nc2ccccc2P(C)(C)=O)n1	x	x	x	x	1.9µM*	2.2*
CNC(=O)c1cccc(-c2cnc(Nc3ccc(N4CCOCC4)cc3)c3c2CCO3)c1	-7%[70.6 µM]	u	79µM*	0.63µM*	u	6.3*
CC(C)CNC(=O)c1cc(N2CCOCC2)cc2c1OCCN2C	x	x	x	x	x	2*
COc1ccc(-c2nn(-c3ccc(F)cc3)c(OC(C)=O)c2-c2ccc(NC(C)=O)cc2)cc1OC	-16%	u	u	i	u	x
CNC(=O)c1cc(Nc2cccc(N(C)C)c2)cc2c1OCCN2Cc1cccnc1	-1%[70.6 µM]	u	u	i	u	3.5*
O=C(Nc1ccccc1)N1CCCC(C(=O)N2CCC(N3CCOC3=O)CC2)C1 (stereo unspecified)	x	-19%	3%	x	-3%	x
C#CCNC(=O)c1nc2cccnc2n(C2CC2)c1=O	x	-25%[138 µM]	-10%[172 µM]	x	i	x
Cc1cc2c(N3CCCC3)nc(N3CCCC3)nc2n1C	x	x	x	x	u	u
Cc1nnc2ccc(N3CCN(C(=O)C4CCCC4)CC3)nn12	x	u	-10%[172 µM]	x	x	x
COCCNC(=O)[C@@H]1C[C@@H](O)CN1C1CCN(C(=O)Cc2ccccc2)CC1	-16%	-16%	-5%	i	-1%	x
COc1ccc2[nH]c(C(=O)N3CCC4(CC3)CC(O)CCO4)cc2c1 (stereo unspecified)	0%	2%	2%	i	i	x
O=C(CN1C(=O)COc2ccc(C(=O)COc3cccc(F)c3)cc21)NCc1ccc2c(c1)OCO2	-18%	-5%	-16%	i	4%	x
COc1ccc(N2CC(C)(NC(C)=O)C2)cc1	x	x	x	x	x	3.5*
COc1cc(/C=C2\CCCN([C@@H](C)c3ccc(F)cc3)C2=O)ccc1-n1cnc(C)c1	x	x	x	x	i	x
SMILES	NPR1 antag	3T3 cytotox	HEK293 tox	Luciferase inh	GPT2 inhibitor	GPT2 inh cnf
Cn1nc(C2CC2)cc1NC(=O)Cc1ccccc1	x	-29%[138 µM]	u	x	-2%[88.5 µM]	x
C[S+](=O)([O-])c1ccc(-c2cc(C(=O)N3CCCCC3)nn3cccc23)cc1	x	u	u	x	1%	x
COc1ccc(OC)c(CN2CCNc3cnc(Nc4cccnc4)cc3C2)c1	-14%[70.6 µM]	u	u	i	u	5.6*
COc1ccc(N2CCN(C3CCCN(Cc4cc(=O)[nH]c(=O)[nH]4)C3)CC2)cc1 (stereo unspecified)	-3%	-3%	2%	i	u	6.9*
COc1ccc(-c2cnc3[nH]cc(CC(=O)NCCc4ccccn4)c3c2)cc1	3%[70.6 µM]	u	-23%[172 µM]	i	2%[88.5 µM]	x
O=C(C1CCCN([S+](=O)([O-])c2cccs2)C1)N1CCC(c2nc3ccncc3[nH]2)C1 (stereo unspecified)	x	-8%	i	x	-3%	x
Cn1nccc1OCc1cn2c(=O)n(C)cc(-c3ccc(F)cc3)c2n1	x	x	x	x	x	6.3*
CN(C)c1ccc2c(c1)CN(C(=O)c1cnccn1)CCO2	x	-19%	-4%	x	u	0.86*
COc1ccc(CNC(=O)N2CCOc3ccc(N(C)C)cc3C2)cc1	x	-30%	u	x	1.8µM*	0.86*
CN1CCOc2c(C(=O)N3CC[S+](=O)([O-])CC3)cc(N3CCOCC3)cc21	x	x	x	x	x	2*
COc1cccc(NC(=O)CN2C(=O)NC(c3ccc(C)cc3)C3=C2COC3=O)c1 (stereo unspecified)	-11%	u	u	i	i	x
